PubChem BioAssay (NCATS)
Records with an inconclusive call do not appear. Active and inactive are the calls of the source. Unless noted, calls come from the whole dose curve; as a rule, active = well fitted curve in the direction sought with a large enough effect; inconclusive = small, poorly fitted or top-dose-only effect, or another doubt; inactive = no such curve, though single readings can be large; an effect the other way counts as inactive or inconclusive.

Columns and labels:
[1] = qHTS for Inhibitors of the Functional Ribonucleoprotein Complex (vRNP) of Lassa (LASV) Arenavirus: LASV Primary Screen - GLuc reporter signal (AID 1347082; calls by dose curve; tested in HEK293 reporter line; note: series mostly up to about 57 µM; nearly all actives have a fitted effect of over 60% in size)
[2] = qHTS for Inhibitors of the Functional Ribonucleoprotein Complex (vRNP) of Lassa (LASV) Arenavirus: Viability assay - alamar blue signal for LASV Primary Screen (AID 1347083; calls by dose curve; tested in HEK293 reporter line; note: series mostly up to about 57 µM; nearly all actives have a fitted effect of over 80% in size)
[3] = qHTS for Inhibitors of the Functional Ribonucleoprotein Complex (vRNP) of Lymphocytic Choriomeningitis Arenaviruses (LCMV): Viability assay - alamar blue signal for LCMV Primary Screen (AID 1347085; calls by dose curve; tested in HEK293 reporter line; note: series mostly up to about 57 µM; nearly all actives have a fitted effect of over 80% in size)
[4] = target: Nucleoprotein (Lymphocytic choriomeningitis virus (strain Armstrong)) (UniProt P09992); experiment: qHTS for Inhibitors of the Functional Ribonucleoprotein Complex (vRNP) of Lymphocytic Choriomeningitis Arenaviruses (LCMV): LCMV Primary Screen - GLuc reporter signal (AID 1347086; calls by dose curve; note: series mostly up to about 57 µM; nearly all actives have a fitted effect of over 70% in size)
[5] = qHTS of pediatric cancer cell lines to identify multiple opportunities for drug repurposing: Primary screen for TC32 cells (AID 1347089); note: nearly all actives have a fitted effect of over 60% in size
Method in brief: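 In the primary qHTS, MIPE compounds were tested at 11 concentrations (0.78 nM to 46 µM) and NPC compounds at 8 (0.59 nM to 46 µM) on TC32 cells for 48 h. CellTiter-Glo luminescence gave viability.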

[6] = qHTS of pediatric cancer cell lines to identify multiple opportunities for drug repurposing: Primary screen for DAOY cells (AID 1347090); note: series mostly up to about 46 µM; nearly all actives have a fitted effect of over 55% in size
Method in brief: (§1)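 Viability measured as metabolically active cells via CellTiter-Glo luminescence following 48 hours of compound exposure, 11-point dilutions in confirmatory testing. 500-1,000 cells/well plated 5 hours before dosing; controls were DMSO and 2.3 µM bortezomib.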

[7] = qHTS of pediatric cancer cell lines to identify multiple opportunities for drug repurposing: Primary screen for SJ-GBM2 cells (AID 1347091)
Method in brief: as §1

[8] = qHTS of pediatric cancer cell lines to identify multiple opportunities for drug repurposing: Primary screen for A673 cells (AID 1347092); note: nearly all actives have a fitted effect of over 45% in size
Method in brief: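 48 h compound exposure, A673, 500-1,000 cells/well, 37 degrees C/5% CO2. MIPE: 11-point, 0.78 nM-46 µM; NPC: 8-point, 0.59 nM-46 µM (final). Readout CellTiter-Glo luminescence after 15 min RT.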

[9] = qHTS of pediatric cancer cell lines to identify multiple opportunities for drug repurposing: Primary screen for SK-N-MC cells (AID 1347093); note: series mostly up to about 46 µM
Method in brief: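 Metabolically active cells were quantified by ATP-dependent luminescence (CellTiter-Glo, 15 min at room temperature) following 48 h treatment. Cells had been plated at 500-1,000 per well and settled for 5 h beforehand.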

Measured: Potency

Nucleoprotein (Lymphocytic choriomeningitis virus (strain Armstrong)), sequence (P09992 whole entry, looked up): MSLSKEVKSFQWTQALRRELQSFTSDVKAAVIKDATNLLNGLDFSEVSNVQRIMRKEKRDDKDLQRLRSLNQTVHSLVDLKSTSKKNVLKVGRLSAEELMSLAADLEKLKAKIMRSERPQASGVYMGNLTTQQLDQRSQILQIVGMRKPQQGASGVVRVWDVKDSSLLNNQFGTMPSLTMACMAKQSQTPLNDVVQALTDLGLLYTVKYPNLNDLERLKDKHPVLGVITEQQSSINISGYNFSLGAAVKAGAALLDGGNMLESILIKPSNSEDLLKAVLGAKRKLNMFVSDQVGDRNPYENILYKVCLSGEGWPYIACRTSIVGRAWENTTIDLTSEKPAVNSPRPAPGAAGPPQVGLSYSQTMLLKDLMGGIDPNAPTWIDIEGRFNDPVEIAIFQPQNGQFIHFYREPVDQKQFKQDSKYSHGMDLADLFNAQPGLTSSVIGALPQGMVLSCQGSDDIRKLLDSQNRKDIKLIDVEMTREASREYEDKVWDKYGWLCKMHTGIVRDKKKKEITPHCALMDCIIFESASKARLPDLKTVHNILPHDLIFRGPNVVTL

CC(O)CN(CCN(CC(C)O)CC(C)O)CC(C)O (stereo unspecified)
inactive: [1] | [2] | [3] | [4]

CN1CC[C@]23c4c5ccc(O)c4O[C@H]2[C@@H](O)C=C[C@H]3[C@H]1C5
not listed: [8] | [9]
inactive: all other assays above

C=CCC1(C(C)CC)C(=O)NC(=O)NC1=O (stereo unspecified)
inactive: all assays above

CCC1(CC)C(=O)C=CNC1=O
inactive: all assays above

CC(=O)Oc1ccc(C)cc1
inactive: [1] | [2] | [3] | [4]

Nc1ccccc1C(=O)O
inactive: all assays above

Clc1cccc(SC2CCNCC2)n1
not listed: [9]
inactive: all other assays above

C[C@@H](N)[C@@H](O)c1ccccc1
inactive: all assays above

C=CCN1C[C@H](C)N([C@H](c2ccc(C(=O)N(CC)CC)cc2)c2cccc(OC)c2)C[C@H]1C
inactive: all assays above

COc1cc(OC)c(OC)cc1C=O
not listed: [9]
inactive: all other assays above
